Assay results taken from PubChem BioAssay AID2162 (National Center for Advancing Translational Sciences (NCATS), 2009).
Inconclusive results are not listed. Values without a mark were called inactive. Active and inactive are the calls of the source. Calls come from the whole dose curve; as a rule, active = well fitted inhibition curve with a large enough effect; inconclusive = small, poorly fitted or top-dose-only effect; inactive = flat fitted curve, though single readings scatter.

target: Polyunsaturated fatty acid lipoxygenase ALOX12 (Homo sapiens) (UniProt P18054); experiment: Confirmation qHTS Assay for Inhibitors of 12-hLO (12-human lipoxygenase); details: purified 12-hLO, xylenol orange absorbance; activity change, negative = inhibition: active compounds read low
Source text: Assay Provider: Holman, T.R., University of California, Santa Cruz Screening Center PI: Austin, Christopher P. Screening Center: NIH Chemical Genomics Center Human lipoxygenase 12hLO is a member of the closely related lipoxygenase family of enzymes which catalyze the site-specific oxidation of arachidonic acid to various hormone precursor molecules and as such is a candidate for drug development in a variety of disease areas, such as cancer and inflammation. Inhibition of 12hLO activity was screened by utilizing arachidonic acid as a substrate. The extent of hydroperoxide product formation was measured by a secondary chromogenic reaction in which xylenol orange (XO, Sigma-Aldrich, cat. number 39,818-7) reacts with the ferric ions produced from the reaction between the hydroperoxide and ferrous ions. The Fe(III)-XO complex is characterized with red-shifted absorbance at 560 nm. A purified preparation of human 12hLO was supplied by Professor Ted Holman, University of California, Santa Cruz. This assay includes some confirmation and follow-up compounds for related primary screening assay AID 1452.
Assay Protocol: Buffer: 25 mM Hepes pH 7.0, 0.01% Triton X-100. Reagents/Controls: Buffer in columns 3 and 4 as negative control (no enzyme). Substrate solution: 40 uM arachidonic acid (Sigma-Aldrich, St. Louis, MO) final concentration dispensed throughout the plate. Enzyme: 150 nM 12hLO final concentration in columns 1, 2, 5-48. Column 1 is neutral (100% activity). Column 2 contained pin-transferred titration of NDGA (nordihidroguaiaretic acid, Sigma-Aldrich, N 5023, top concentration 20 mM in DMSO, then 1:3 dilution in duplicate). (Dilution factor: 23 nL into 4 uL.) Chromogenic detection reagent (divalent iron/xylenol orange, Fe-XO): 200 uM xylenol orange plus 300 uM ferrous ammonium sulfate prepared freshly in 50 mM sulfuric acid. Assay Steps: Three uL of enzyme were dispensed to 1536-well Greiner black clear bottom plates. Compounds and controls (23 nL) were transferred via Kalypsys PinTool. The plates were incubated for 15 min at room temperature, and then 1 uL of substrate solution was added to start the reaction. After room temperature incubation for 30 minutes, 4 uL of Fe-XO solution was added to each well and the plates were incubated for 30 min. The absorbance at 405 and 573 nm were measured using ViewLux (Perkin-Elmer) High-throughput CCD imager and absorbance protocol settings. The 573-to-405 absorbance ratio was used to compute reaction progress.

Polyunsaturated fatty acid lipoxygenase ALOX12 (Homo sapiens), sequence (P18054 whole entry, looked up): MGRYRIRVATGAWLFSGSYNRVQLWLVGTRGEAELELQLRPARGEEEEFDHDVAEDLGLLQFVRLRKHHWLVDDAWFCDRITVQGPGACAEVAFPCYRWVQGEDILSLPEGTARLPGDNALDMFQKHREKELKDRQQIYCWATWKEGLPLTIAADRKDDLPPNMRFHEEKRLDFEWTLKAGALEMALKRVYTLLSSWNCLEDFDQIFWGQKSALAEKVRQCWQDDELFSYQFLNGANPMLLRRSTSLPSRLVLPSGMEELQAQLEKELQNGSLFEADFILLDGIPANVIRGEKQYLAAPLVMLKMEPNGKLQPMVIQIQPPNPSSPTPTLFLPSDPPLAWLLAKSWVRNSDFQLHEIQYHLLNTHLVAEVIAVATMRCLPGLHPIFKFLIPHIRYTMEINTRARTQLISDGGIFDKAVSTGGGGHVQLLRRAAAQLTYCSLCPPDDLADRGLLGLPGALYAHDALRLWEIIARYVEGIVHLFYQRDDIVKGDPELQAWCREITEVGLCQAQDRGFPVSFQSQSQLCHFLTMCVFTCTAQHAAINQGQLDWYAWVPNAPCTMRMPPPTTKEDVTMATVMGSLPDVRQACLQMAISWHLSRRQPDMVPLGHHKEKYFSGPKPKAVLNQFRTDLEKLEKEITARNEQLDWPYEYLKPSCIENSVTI

SMILES	Potency	activity change, negative = inhibition [%]
CC(=O)N1CCN(c2ccc(NCc3ccc(C)cc3)cc2)CC1	22.4 µM (active)	
O=C(C1=C(O)C(=O)N(Cc2ccco2)C1c1cccnc1)c1cc2ccccc2o1 (stereo not given)		-19
Nc1cc(-c2ccncc2)c[nH]c1=O		-18.7
O=C(OCC#CCSc1nnc(-c2cccc3ccccc23)o1)c1cccc2[nH]ccc12		-10.7
CC(=O)N1CCN(c2ccc(NCc3ccc(F)cc3)cc2)CC1	31.6 µM (active)	
O=C(c1ccncc1)N1CCC2(CCCN(Cc3nccs3)C2)CC1		-1.82
CCC(=O)NC(c1ccc(C)cc1)c1ccc2cccnc2c1O (stereo not given)	31.6 µM (active)	
COc1ccccc1C(=O)OCC#CCSc1nnc(-c2cccc3ccccc23)o1		-4.87
CN(C)CCC(=O)c1ccc(Cl)cc1		-17.8
COc1ccc(C(C[N+](=O)[O-])c2c(-c3ccccc3)cc3ccccn23)c(OC)c1 (stereo not given)		-14.8
CCC(=O)NC(c1ccc(F)cc1)c1cc(Cl)c2cccnc2c1O (stereo not given)	15.8 µM (active)	
Oc1ccc2ccccc2c1CNc1cnc2ccccc2c1	5.01 µM (active)	
CCOc1ccc(NS(=O)(=O)c2ccc3[nH]cc(C(=O)N(CC)CC)c(=O)c3c2)cc1		-15.5
N#Cc1nc(-c2ccc(OCc3ccc(Cl)cc3)cc2)oc1N1CCC(C(N)=O)CC1		-12.9
CN(C)c1ccc(C(=O)OCC#CCSc2nnc(-c3cccc4ccccc34)o2)cc1		-12.9
CCCCn1c(NC(C)=O)c(C#N)c2nc3ccccc3nc21		-16
O=C(OCC#CCSc1nnc(-c2cccc3ccccc23)o1)c1ccc(Cl)cc1		-7.17
Cc1cc(Nc2nnnn2-c2ccccc2)n(-c2ccc(Cl)cc2)n1		-12.4
O=C(NCC#CCSc1nnc(-c2cccc3ccccc23)o1)c1cccs1		-3.59
COc1ccc(OC)c(NC(=O)NC2(C(F)(F)F)Oc3ccccc3O2)c1		-12.7

SMILES	Potency	activity change, negative = inhibition [%]
COc1cccc(-c2nc(NC3CCNCC3)c3ccccc3n2)c1		-5.22
Cc1cc(/C=N/NC(=O)Cn2c3ccccc3c(=O)c3ccccc32)c(C)n1-c1ccccc1		-20.8
COc1ccccc1-n1c(SCC(=O)Nc2ccc(C)cc2)nc(O)cc1=O		-21
CCC(=O)NC(c1ccco1)c1cc(Cl)c2cccnc2c1O (stereo not given)	5.01 µM (active)	
N#Cc1nc(-c2cccc3ccccc23)oc1NCC#CCOC(=O)c1cccs1		-20.1
Clc1ccc(-c2nnc(C3CCCCC3)o2)cc1		-9.47
O=C(OCC#CCSc1nnc(-c2cccc3ccccc23)o1)c1ccc2ccccc2c1		-5.58
c1csc(C2Nc3cccc4cccc(c34)N2)c1	15.8 µM (active)	
CC(=O)N1CCN(c2ccc(NCc3ccccc3)cc2)CC1	31.6 µM (active)	
O=C(Nc1nnc(-c2ccccc2)o1)c1ccc(Cl)cc1	4.47 µM (active)	
N=c1c(C(=O)NC2CCCC2)cc2c(=O)n3ccccc3nc2n1C1CCCC1		-15.4
CCC(=O)NC(c1cccs1)c1cc([N+](=O)[O-])c2cccnc2c1O (stereo not given)	7.94 µM (active)	
CCC(=O)NC(c1ccc(C)s1)c1cc(Cl)c2cccnc2c1O (stereo not given)	39.8 µM (active)	
CCC(=O)NC(c1ccc(C)cc1)c1cc([N+](=O)[O-])c2cccnc2c1O (stereo not given)	28.2 µM (active)	
Cc1noc(C)c1-c1nc(N(C)Cc2ccco2)c2ccccc2n1		-12.2
CCCC(=O)NC(c1ccco1)c1cc(Cl)c2cccnc2c1O (stereo not given)	2.82 µM (active)	
Cc1ccc(OCC(=O)Nc2ccc(N3CCCC3)cc2)cc1C		-27.5
CNc1oc(-c2cccs2)nc1C#N		-10.4
CC(=O)NCCNc1ncncc1-c1ccc(N(C)C)cc1		-13.5
Cc1ccc(-c2ccc(/C=C3\C(=O)ON=C3c3ccccc3)o2)c([N+](=O)[O-])c1	4.47 µM (active)	
